From the supplement of paper PMC12632987

T1: USP38, Q8NB14
T1 chain: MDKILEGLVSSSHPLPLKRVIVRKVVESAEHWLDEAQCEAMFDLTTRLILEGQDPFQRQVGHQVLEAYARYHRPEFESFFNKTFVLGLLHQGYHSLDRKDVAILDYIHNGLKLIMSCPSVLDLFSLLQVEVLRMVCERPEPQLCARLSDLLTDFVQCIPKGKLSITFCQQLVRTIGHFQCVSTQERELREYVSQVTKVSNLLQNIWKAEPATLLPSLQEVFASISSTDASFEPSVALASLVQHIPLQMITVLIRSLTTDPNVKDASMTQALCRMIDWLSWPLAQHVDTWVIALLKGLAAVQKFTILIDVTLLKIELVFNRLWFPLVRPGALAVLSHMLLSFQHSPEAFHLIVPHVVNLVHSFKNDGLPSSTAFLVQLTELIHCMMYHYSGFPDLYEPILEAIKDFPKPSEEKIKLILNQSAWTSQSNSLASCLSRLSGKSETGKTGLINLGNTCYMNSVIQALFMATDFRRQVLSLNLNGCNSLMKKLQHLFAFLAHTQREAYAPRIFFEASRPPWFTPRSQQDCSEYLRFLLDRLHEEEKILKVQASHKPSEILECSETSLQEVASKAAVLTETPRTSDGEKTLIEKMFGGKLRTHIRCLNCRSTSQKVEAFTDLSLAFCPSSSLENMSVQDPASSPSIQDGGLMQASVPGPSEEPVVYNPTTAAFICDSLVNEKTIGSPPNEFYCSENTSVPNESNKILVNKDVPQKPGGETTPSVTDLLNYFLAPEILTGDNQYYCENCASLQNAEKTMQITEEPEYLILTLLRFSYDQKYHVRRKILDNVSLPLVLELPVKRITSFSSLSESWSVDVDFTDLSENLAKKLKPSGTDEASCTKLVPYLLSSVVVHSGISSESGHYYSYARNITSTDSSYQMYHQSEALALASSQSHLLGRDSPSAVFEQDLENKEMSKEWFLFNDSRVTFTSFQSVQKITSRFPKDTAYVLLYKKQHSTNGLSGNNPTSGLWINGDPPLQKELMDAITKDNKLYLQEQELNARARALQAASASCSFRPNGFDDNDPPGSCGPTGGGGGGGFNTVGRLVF


Biological target: T1, USP38, Q8NB14
Assay: median log2 fold change of GCK-ALFA target abundance (FLAG IP / Myc IP barcode read proportion) (log2 ratio); each designed protein is fused to an ALFA-tag nanobody in HEK293 cells to bring the named protein to FLAG-tagged glucokinase (GCK); Myc marks an untargeted standard; higher = target protein stabilised (more abundant)
Details: target protein: 3xFLAG-MCP-GCK-ALFA reporter; HEK293 landing pad (RPLP)
Method in brief: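 Binders fused to an ALFA nanobody were recombined as a library into HEK293 landing-pad cells, which were induced with 2 μg mL^−1 doxycycline and then transfected to express a FLAG-tagged target and a Myc-tagged standard. After 48 h, circular RNA barcodes recovered by anti-FLAG and anti-Myc immunoprecipitation of lysates were reverse transcribed, amplified and sequenced. Each binder's target abundance is the median log2 ratio of FLAG to Myc barcode read proportions, from barcodes present at ≥10^−7 in both replicates, binders carrying ≥3 barcodes per replicate, a 10^−6 pseudocount and pooled replicates.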

Binder | median log2 fold change
usp_38_diff_out_18_28_406 (protein) SSEEIEKKIEEAKEETDKLIDRYVEISTAAFLKYHEDPSSEELLKKVNELADALGKAAKAVNEMRENKDNEEKVEKYLEEYKKYSEEAEKLLEEIEKLIK | 0.0217
usp_38_diff_out_18_28_412 (protein) SAAAVQATIDQMKADLDALIDEANEVSEKAFLKYGEDPSSTELLAAVNELWDHLGAAAQAVNDARRNRDNEAAVAAKAAEFKKHADKAKEKIAEIKKLIA | -0.188
usp_38_diff_out_18_28_401 (protein) MEEEIEKKIKEAKEKTDEMIDEYVELGEQAFLKYHEDPSSEHLLELLNEAADALGKAAKAVNLMRENKDDPEKVEKELEKFKKYSEKAEKLFEEIKKELE | -0.818
usp_38_diff_out_18_28_396 (protein) AEAERAALEKRLAELQKRLDALITEATAAATAALEAHPDDAAVWALVAQLFDALGAAAAALQRARELLRAGGPLEEVQAALDEAEAHLAQAEALLAELKA | -0.054
usp_38_diff_out_18_28_381 (protein) AEARRAELERRLEELLRELNELIDEATKLATEKLTEHPDDEEVWELVDRLFDELGRAAAHLREARELLRAGAPAEEVEKELREAEEHLKRAKELLKELEA | -0.371
usp_38_diff_out_18_28_394 (protein) SAAERAALEAELAALEAELDALIDEATKAATEALTANPDSEEVWALVDALFDALGAAAAALRRARELLRAGGPLAEVQAALDEARKHLAEAKKLLKELKA | -0.118
usp_38_diff_out_18_28_383 (protein) AEAERAELEKRLEELEKELNELIDEATEAATEKLEAEPDSEEVWELVDELFDELGKAAAKLREARELLRAGAPAEEVQKALEEAEEHLKRAKELLEELKE | -0.0589
usp_38_diff_out_18_28_387 (protein) MEKEREELKKELEELRKRLDELIDRATEEATRALTAHPDDEEVWELIDRLFDTLGEAAAALNRARELLRAGGPLEEVKKELEKARKALEEAERLLEELEA | -0.291
usp_38_diff_out_18_28_386 (protein) EEERRRELERELRELERRLDELIDEAVAAATEALEAHPDDEEVWALVDELFDTLGRAAAALREARELLRAGGPLEEVERALREAREALERAERLLAELKA | -0.0533
usp_38_diff_out_18_28_409 (protein) AKEEIEKKIEEAEKELDELIDEYVKISTEAFLKYHEDPSSKELLEAVNELADELGKAAQAVNEMRKNRDDKEAVEKQLKVFEEHKKKAEELLKKIKELIK | -0.273
usp_38_diff_out_18_28_388 (protein) SEEEREELRERLEELEKRLDALIDEATAVATAALTAHPDSAEVQALVAELFDALGAAAAALRRARELLRRGGPLEEVREALEEAERHLEEAERLLAELRA | 0.11
usp_38_diff_out_18_28_392 (protein) MEEERERLERELEELRRRLDELIDEATAVATAKLEEHPDDEEVWALIDELFDALGAAAQALREARELLREGGDPEEVRRKLEEARRALEEAERLLAELKA | -0.26
usp_38_diff_out_18_28_411 (protein) KKEEIQEKIKKAEEKLDKLIDKYVEISTKAFLKYHENPESKELLEAVDKLADELGKAAQHVNLMRENKDDEEKVEKELKEFEEHSKKAEELLKKVEELIK | -0.206
usp_38_diff_out_18_28_397 (protein) EEERREELERRLEELERELDALIREATEAATAALEAHPDSAEVWALVDALFDALGAAAAHLRRARELLREGGPLEEVERELEKAEAHLAEARALLAELKA | -0.194
usp_38_diff_out_18_28_389 (protein) AAAARAALEAELAALRAELDALIDEATELATRKLEEHPDDEEVWELVDRLFDALGRAAAHLEEARRLLREGGDLAAVQAELDAARAALAEAKRLLEELKA | -0.314
usp_38_diff_out_18_28_403 (protein) MQEEVEKKIKEAEKKTDELIDKYTEAATAGFLKYAEDPSATELVEAVRAAADALGAAAQAVNEMKRNKDDPEKVEELLKKFEEAYKKAEEALKEIERLIA | -0.0578

Binder | median log2 fold change
usp_38_diff_out_18_28_395 (protein) MEEERAKLEEELKKLEKELNELIDRATAAATAALTAHPDDADVWALVDALFDSLGAAAYHLREARELLREGGPLEEVKKELEKAKEHLKEAKALLAELEA | -0.179
usp_38_diff_out_18_28_407 (protein) MEEEIKEKIEEAKKRLDELIDRYVEIATKAFLKYHENPESKELLEKVRKLADELGKAAQAVNLMRENKDNEEKVEEELEKFEKHYEEAEKLLEEIEKLIK | -0.152
usp_38_diff_out_18_28_393 (protein) SEERRKELEERLKALEAELDALITEATAVATERLEAHPDDEAVWELVDALFDALGAAAAALREARELLRAGGDLEEVEALLDQAEAALAEAKALLAELKA | -0.136
usp_38_diff_out_18_28_380 (protein) AEEERRRLEEELEALKAELDALITEATALATAKLEAHPDDAEVWALVDALFDALGAAAAALERARELLRAGAPPEEVRAALAEARAHIAEARALMAQLAA | -0.0972
usp_38_diff_out_18_28_399 (protein) EEEERRRLEEELRRLEEELDELIDEAVEAATKALTAHPGDEAVEALVRELFDHLGAAAAALREARELLRAGGDPEEVRRLLEEAREHLEKAREALKELKA | -0.117
usp_38_diff_out_18_28_391 (protein) SSAERERLERELERLERELDELIDEATAVATEKLEEHPDDEEVWRLIDELFDALGRAARALSEARRLLREGGPPEEVERALEEARRHLERARELLEELKE | -0.315
usp_38_diff_out_18_28_382 (protein) AAAEREKLEAELKKLEAELNKLIDEATELATKKLTEHPDDEEVWKLVDELFDALGKAAAALNRARELLRAGGPAEEVKKALEEAEKYMKEAKKLMEELKK | 0.595
usp_38_diff_out_18_28_398 (protein) SAAERAELEAELAALQKELDALITEATAAATAALTAHPDSAEVWALVDALFDHLGAAAAALREARRLLREGGPLEEVRAALAAAQAHLAEARALLAELKA | 0.000517
usp_38_diff_out_18_28_400 (protein) MQEEIQKIIEENEKKTNELIDKYTELGEKAFLAYHEDPSNEELLEKLDELADALGKAAKKVNEMRENKNDPEKVKEYSKEFEEYYKKAEALMKEIEKLLA | -1.05
usp_38_diff_out_18_28_410 (protein) KKEEIEKKIEEAEEELDKLIDEYVEVATEAFLKYHEDPSSEELLEKVRELADELGKAAKAVNEMRENKDNEEKVEEELEKFKKHKEEAEKLLKEVKELIK | -0.357
usp_38_diff_out_18_28_405 (protein) MQEEIEKKIEEAEKRTNELIDKYTEAATRAFEAYAEDPSKTELVKAINEASDALGKAAQAVNEMKRNKDDPEKVEKELKKFEEAYKKAEEAIAKIEELIA | 0.0557
usp_38_diff_out_18_28_402 (protein) MEEEIEKKIEEAEKRTDELIDEYVELGEKAFLKYHEDPSSEELLEKLDKLADELGKAAQAVNLMRENRDDPEKVEKEYAEFEKYYEKAKKLLEEIKKLLE | 0.282
usp_38_diff_out_18_28_385 (protein) MEEERKKLEEELEKLKKELDKLIDEAVELATAALEAHPDDEAVWALVDALFDALGAAAAALNRARELLKAGGDPEEVKKELDKARAALKEAKALLAELKA | -0.282
usp_38_diff_out_18_28_404 (protein) MMEEIQKKIEEAEKEADKLIDEYTKAATEAFLKYAEDPSATELVEAVNKAADALGEAAKAVNEMRRHKDDPEKVEKELKKFEEAKKKAEEALKEIKKLIA | -0.178
usp_38_diff_out_18_28_384 (protein) DAAERAALEKELEELRKRLDELIDRAVEAATAALEAHPDDEAVWALVDALFDTLGAAAAALNEARALLKAGGDPAEVKAALEEARKALAEAERLLAELEA | 0.0029
usp_38_diff_out_18_28_390 (protein) EEEERERLERRLRELERELDALIDEATAAITEALTAHPDDEEVWALVDALLDSLGRAAAALNEARRLLAEGGPLEEVERALEEAERHLREAKALLAELKA | 0.124
